Bioassay records from PubChem.
In the library only some 0.9% were active in any assay of this set; here they are far more common.
RGS12 GoLoco inh: blocks human Gai1 binding to RGS12 GoLoco peptide, red readout; Potency, µM (highest dose often 61.6 µM), for the others: at the highest dose activity, negative = inhibition, most hits filed as inhibitors; Gai1:RGS12 GoLoco peptide FP, rhodamine, 10 min; AID 880; actives 0.44% (n = 230,000); active = well fitted inhibition curve with a large enough effect, not every such curve was filed as active; inactive = no such curve, though single readings can be large or run the other way; also: nearly all actives have a fitted effect of over 30% in size
BLM inh: blocks DNA unwinding by human BLM helicase | recombinant BLM DNA unwinding, fluorescence dequenching | actives 0.2% (n = 350,000) | Potency, µM (titrated, usually from 56.1 µM), inactives show at the highest dose activity change, negative = inhibition, most hits filed as inhibitors | AID 2528;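 also: plate controls were vehicle for no effect and no enzyme for full effect; nearly all actives have a fitted effect of over 35% in size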
Target sequence (P54132 whole entry, looked up): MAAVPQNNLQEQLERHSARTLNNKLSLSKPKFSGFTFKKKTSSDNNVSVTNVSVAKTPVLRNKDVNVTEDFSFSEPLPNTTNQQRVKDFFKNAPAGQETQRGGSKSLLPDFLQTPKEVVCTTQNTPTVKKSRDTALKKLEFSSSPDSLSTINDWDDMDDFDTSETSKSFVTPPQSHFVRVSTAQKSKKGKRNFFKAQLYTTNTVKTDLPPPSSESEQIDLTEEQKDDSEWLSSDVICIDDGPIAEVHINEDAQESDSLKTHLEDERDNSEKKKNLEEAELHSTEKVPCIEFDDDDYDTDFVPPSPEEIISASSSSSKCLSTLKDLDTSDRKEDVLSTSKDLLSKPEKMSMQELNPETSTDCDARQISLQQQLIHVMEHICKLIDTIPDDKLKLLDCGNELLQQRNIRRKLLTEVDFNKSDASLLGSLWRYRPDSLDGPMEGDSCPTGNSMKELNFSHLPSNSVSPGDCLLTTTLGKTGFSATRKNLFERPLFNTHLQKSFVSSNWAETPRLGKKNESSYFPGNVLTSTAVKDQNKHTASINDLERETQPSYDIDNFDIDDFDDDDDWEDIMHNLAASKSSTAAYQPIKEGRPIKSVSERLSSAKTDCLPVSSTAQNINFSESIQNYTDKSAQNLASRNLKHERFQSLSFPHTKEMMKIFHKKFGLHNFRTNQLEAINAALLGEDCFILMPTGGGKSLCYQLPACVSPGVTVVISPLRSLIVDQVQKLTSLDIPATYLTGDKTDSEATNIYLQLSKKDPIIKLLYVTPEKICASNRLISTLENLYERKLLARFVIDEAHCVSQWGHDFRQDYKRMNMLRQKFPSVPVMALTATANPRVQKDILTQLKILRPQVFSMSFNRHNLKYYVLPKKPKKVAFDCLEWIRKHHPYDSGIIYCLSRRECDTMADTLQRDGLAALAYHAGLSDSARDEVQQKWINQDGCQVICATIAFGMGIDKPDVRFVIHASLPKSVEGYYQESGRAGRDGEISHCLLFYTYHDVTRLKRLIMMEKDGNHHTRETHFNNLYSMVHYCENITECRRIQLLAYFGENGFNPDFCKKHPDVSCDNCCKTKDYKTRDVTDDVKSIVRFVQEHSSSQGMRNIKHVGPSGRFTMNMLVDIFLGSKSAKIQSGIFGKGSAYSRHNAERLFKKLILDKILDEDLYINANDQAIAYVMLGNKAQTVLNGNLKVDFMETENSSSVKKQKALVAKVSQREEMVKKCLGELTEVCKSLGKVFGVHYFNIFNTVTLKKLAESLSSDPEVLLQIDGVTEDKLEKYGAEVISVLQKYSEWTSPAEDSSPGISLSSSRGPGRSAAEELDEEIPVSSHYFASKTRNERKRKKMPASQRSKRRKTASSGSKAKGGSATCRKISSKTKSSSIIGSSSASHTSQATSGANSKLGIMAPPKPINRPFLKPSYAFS
RECQ1 inh-1: blocks DNA unwinding by human RECQ1. P46063. RECQ1 DNA unwinding, red fluorescence kinetic read. Potency, µM (titrated, usually from 57.3 µM), inactives show top-dose activity, negative = inhibition, actives largely listed as inhibitors. actives 0.54% (n = 240,000);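 also: plate controls were vehicle for no effect and no enzyme for full effect; nearly all actives have a fitted effect of over 30% in size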
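50 nM RECQ1T1 preincubated 15 min with compound in Tris pH 8.0 buffer with MgCl2, DTT, Tween-20 and 2.5 ug/ml poly(dI-dC); started with 200 nM TAMRA/BHQ-2 forked duplex and 2 mM ATP. Unwinding read as fluorescence (525/598 nm), two reads 2 h apart.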
APE1 inh: APE1 (human) endonuclease inhibition; P27695; recombinant APE1, TAMRA/BHQ-2 abasic DNA cleavage fluorescence; Potency, µM (top dose mostly 65.8 µM), without a hit: top-dose activity change, negative = inhibition, most hits filed as inhibitors; actives 0.35% (n = 350,000); AID 2517;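 also: plate controls were vehicle for no effect and reference inhibitor for full effect; nearly all actives have a fitted effect of over 55% in size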
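Measures dequenching upon AP-site incision of a 5'-TAMRA/3'-BHQ-2 THF-containing duplex, 50 nM; human APE1 0.75 nM after 15 min room-temperature exposure to compound; kinetic three-point read at one-minute spacing.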
TR SRC2 fluor cs: Texas Red fluorescence interference in TRb-SRC2 counter-screen; TRb/SRC2 Texas Red total fluorescence interference; Potency, µM (titrated, usually from 106 µM), for the others: at the highest dose fluorescence change, negative = quenching; actives 0.29% (n = 280,000); AID 1479; active = well fitted curve in either direction with a large enough effect; inconclusive = small, poorly fitted or top-dose-only effect
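Human TRb ligand-binding domain at 0.6 uM with 20 nM Texas Red SRC2 peptide in Tris buffer containing 1 uM T3 and 5% DMSO, incubated with compound 5 h at ambient temperature. Total fluorescence (555/632 nm) calculated as parallel + 2 × perpendicular.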
TRb SRC2 PPI: disrupts binding of human TR beta to SRC2 | P10828 | TRbeta-SRC2 peptide binding, fluorescence polarization; receptor liganded with 1 µM T3 | Potency, µM (titrated, usually from 106 µM), inactives show top-dose activity change, negative = inhibition, usual class: inhibitors | actives 0.065% (n = 280,000);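 also: plate controls were bound peptide for no effect and peptide without receptor for full effect; nearly all actives have a fitted effect of over 50% in size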
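TRb LBD 0.6 uM + Texas Red SRC2 peptide 20 nM, 1 uM T3, Tris buffer w/ 5% DMSO; compound pinned, 5 h RT; FP read ex 555/em 632; normalized to unbound and bound controls.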
RECQ1 inh conf: confirmation of human RECQ1 helicase inhibitors. shares compounds with RECQ1 inh-1. RECQ1 helicase DNA unwinding, fluorescence. Potency, µM (highest dose often 229 µM), for inactives: at the top dose activity change, negative = inhibition, most hits filed as inhibitors. actives 28% (n = 610). AID 2708; also: nearly all actives have a fitted effect of over 45% in size
RECQ1 ADP FP: ADP displacement flagged in RECQ1 inhibitor counter-screen; Potency, µM (highest dose often 228 µM), for inactives: at the top dose activity change, negative = inhibition, hits mostly inhibitors; shares compounds with RECQ1 inh-1; ADP fluorescence polarization displacement counterscreen; actives 27% (n = 530); also: nearly all actives have a fitted effect of over 45% in size
RECQ1 inh-2: RECQ1 helicase inhibition confirmed, round 2 | shares compounds with RECQ1 inh-1 | actives 15% (n = 1,100) | Potency, µM (top dose mostly 119 µM), for the others: at the top dose activity, negative = inhibition, usual class: inhibitors | recombinant RECQ1 DNA unwinding, red fluorescence; also: nearly all actives have a fitted effect of over 50% in size
* marks the source's active call; other numbers are inactive results; i = inactive; ? = inconclusive; / = no result shown; [ ] = dose if it differs, or a comment. Unless noted, calls follow the shape of the dose curve; as a rule, active = well fitted curve in the direction sought with a large enough effect; inconclusive = small, poorly fitted or top-dose-only effect, or another doubt; inactive = no such curve, though single readings can be large; an effect the other way counts as inactive or inconclusive. Unless noted, % is scaled to controls: 0 for no effect and ±100 for the full control effect; potency is read from the fitted curve at half-maximal effect.

SMILES	RGS12 GoLoco inh	BLM inh	RECQ1 inh-1	APE1 inh	TR SRC2 fluor cs	TRb SRC2 PPI	RECQ1 inh-2	others
CS(=O)(=O)N1CCC2(CCCN(c3cccc(-c4ccccc4)c3)C2)CC1	85%	-4%	28µM*	8%	/	/	?
O=C(O)c1cccc(Cn2c(Cl)c(/C=N/NC(=O)c3cc4ccccc4cc3O)sc2=O)c1	10%	8.9µM*	4.5µM*	?	-6%	15%	/	RECQ1 inh conf=?;RECQ1 ADP FP=7%[91.9 µM]
O=C(NCc1ccco1)C(=O)NCC1OCCN1S(=O)(=O)c1cc(F)ccc1F (stereo unspecified)	14%	-12%	18µM*	?	-3%	4%	/	RECQ1 inh conf=6%[114 µM];RECQ1 ADP FP=-3%[91.9 µM]
CCCCCCCC[Si](Cl)(Cl)Cl	/	/	/	/	1%[201 µM]	1%[201 µM]	/
Cc1oc(-c2ccc(Cl)cc2)cc1-c1nn2c(-c3ccoc3C)nnc2s1	63%	10µM*	14µM*	?	?	10%	/	RECQ1 inh conf=35µM*;RECQ1 ADP FP=14%[91.9 µM]
COc1cc(/C=C(\C#N)c2nc3ccccc3s2)cc([N+](=O)[O-])c1O	65%	?	?	?	25µM*[quencher]	18%	35µM*
O=C(/C=C/c1cccnc1)c1ccc(NC(=O)c2cccc(Br)c2)cc1	10%	-6%	-7%	-5%	-5%	-5%	/
Nc1c(S(=O)(=O)O)cc(Nc2cccc3ccccc23)c2c1C(=O)c1ccccc1C2=O	/	?	22µM*	?	-27%	-7%	?
CCOc1ccccc1NC(=O)CN(C)S(=O)(=O)c1cnc[nH]1	-1%	-1%	16µM*	-3%	-1%	2%	-2%	RECQ1 inh conf=-1%[114 µM];RECQ1 ADP FP=8%[91.9 µM]
O=C1C(Cl)=C(N2CCC(C(=O)O)CC2)C(=O)c2ccccc21	4%	-30%	22µM*	?	-24%	?	35µM*
CC(C)NS(=O)(=O)c1ccc(NC(=S)NC(=O)c2ccc(-c3ccccc3)cc2)cc1	7%	-9%	?	-5%	-7%	-8%	-7%
Cc1nc2ccc(C(=O)Nc3cccc([N+](=O)[O-])c3)cc2s1	11%	-2%	?	-9%	2%	-1%	-6%
Cc1c(C(=O)NCCc2ccccc2)cccc1-n1cnc2cccnc21	/	-2%	/	/	1%	-1%	/
CC(CNC(=O)Cn1c(-c2cccs2)cc2cc(Cl)ccc21)c1ccccc1 (stereo unspecified)	/	1%	/	/	?	-6%	/
COc1ccc(CC(=O)Nc2cccc(-c3ccc4nnc(C)n4n3)c2)cc1	-2%	-2%	-14%	3%	-4%	-8%	/
Cc1ccc(C(C)(C)C)c(O)c1	/	/	/	/	-6%[201 µM]	0%[201 µM]	/
CC1Cc2ccccc2N1C(=O)CSc1nnc(-c2ccc(S(=O)(=O)N3CCOCC3)cc2)n1C (stereo unspecified)	3%	-1%	-3%	12%	-1%	-5%	/	RECQ1 inh conf=0%;RECQ1 ADP FP=?
Nc1ccc2nc(-c3ccc(-c4nc5ccc(N)cc5[nH]4)cc3)[nH]c2c1	/	-20%	/	-41%	/	/	/
CO[C@@H]1COC(=O)CC=C[C@@H](C)[C@@H]2C=C[C@@H](O)[C@@H](COC(=O)C/C=C\[C@H]1C)O2	/	-2%[12.4 µM]	15%[11.5 µM]	-12%[12.4 µM]	0%[11.2 µM]	-3%[11.2 µM]	/
